This passage reports Potency, activity and activity change, negative = inhibition results from PubChem BioAssay (NCATS).

The structures appear in SMILES notation. Results filed as inconclusive are left out. Activity calls are given as the source filed them. Calls come from the whole dose curve; as a rule, active = well fitted curve in the direction sought with a large enough effect; inconclusive = small, poorly fitted or top-dose-only effect, or another doubt; inactive = no such curve, though single readings can be large; an effect the other way counts as inactive or inconclusive. *1 amine or outer side, *2 acyl side, *3 side chain or, on linkers, in order; H or OH if unused. Where a SMILES comes first, the peptide text is derived from it. [ ]: non-standard residue; d: D form. X13 = O=C(C(CC(O)CO)O[*:1])[*:2]; NMeV = CN[CH](C(=O)O)C(C)C; NMeA = CN[CH](C)C(=O)O; βAla = NCCC(=O)O

For test [1], the target named is Calcium and integrin-binding protein 1 (Homo sapiens) (UniProt Q99828). The experiment in a line: Primary qHTS for Identification of Calcium Integrin Binding Protein 1 (CIB1) Competitor (AID 1508620).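 Note: GST tagged CIB1 binding a fluorescein labelled alphaIIb integrin peptide tracer; top concentration of the series differs between compounds; % is set by controls: 0 for no effect and ±100 for the full control effect.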 Conditions: CIB1-GST / FITC-alphaIIb peptide fluorescence polarization; series mostly up to 57.7 µM. In a few lines: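 CIB1-GST (1 uM final) and compound incubated 15 min at room temperature before adding FITC-alphaIIb peptide tracer (100 nM final). Competition for binding read by fluorescence polarization (ex 480, em 540) after another 15 min at room temperature.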

A short description of test [2]: Primary qHTS for inhibitors of nuclear receptor binding SET domain protein 2 (NSD2) in an isogenic RCH-ACV NSD2 p.E1099K mutant (9B) (AID 1645876). Note: % is set by controls: 0 for no effect and ±100 for the full control effect; nearly all actives have a fitted effect of over 70% in size. Conditions: RCH-ACV (leukaemia line) NSD2 E1099K (9B) viability, CellTiter-Glo, 72 h; series mostly up to 44.9 µM.
Test [3] addresses N-terminal Xaa-Pro-Lys N-methyltransferase 1 (Homo sapiens) (UniProt Q9BV86). Put plainly: Confirmatory qHTS for Inhibitors of N-terminal methyltransferase 1 (NTMT1): MTaseGlo Assay (AID 1645874).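 Note: luminescence from SAH made as NTMT1 methylates SPKRIA peptide using SAM; 0% = DMSO control and -100% = no-enzyme control; nearly all actives have a fitted effect of over 65% in size.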 Conditions: NTMT1 enzyme, MTase-Glo SAH luminescence; series mostly up to 51.5 µM. In a few lines:
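Room-temperature NTMT1 reaction, 30 min, with 100 uM SAM and 1 uM SPKRIA substrate; enzyme 125 nM. Read-out: MTase-Glo luminescence, normalized to no-enzyme and DMSO controls.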

Test [4] has as its target Catechol O-methyltransferase (Homo sapiens) (UniProt P21964). The experiment in a line: Confirmatory Screen for Target Class Profiling of Small Molecule Inhibitors of Methyltransferases (AID 1745852). For activity change, negative = inhibition: % is set by controls: 0 for no effect and ±100 for the full control effect. Conditions: MTase-Glo luminescence, SAH detection, recombinant enzyme; measured here: COMT max response; stronger effect = lower value.
For test [5], the target named is Guanidinoacetate N-methyltransferase (Homo sapiens) (UniProt Q14353). Described as above. Conditions: MTase-Glo luminescence, SAH detection, recombinant enzyme; activity change, negative = inhibition: at 57.3 µM (top of the series) unless noted.
For test [6], the target named is Nicotinamide N-methyltransferase (Homo sapiens) (UniProt P40261). The test is described as above. Conditions: MTase-Glo luminescence, SAH detection, recombinant enzyme; measured here: NNMT max response; stronger effect = lower value.
The target of test [7] is Phenylethanolamine N-methyltransferase (Homo sapiens) (UniProt P11086). The description is as above. Conditions: MTase-Glo luminescence, SAH detection, recombinant enzyme; measured here: PNMT max response; stronger effect = lower value.
Sequence of Phenylethanolamine N-methyltransferase (Homo sapiens) (P11086 whole entry, looked up): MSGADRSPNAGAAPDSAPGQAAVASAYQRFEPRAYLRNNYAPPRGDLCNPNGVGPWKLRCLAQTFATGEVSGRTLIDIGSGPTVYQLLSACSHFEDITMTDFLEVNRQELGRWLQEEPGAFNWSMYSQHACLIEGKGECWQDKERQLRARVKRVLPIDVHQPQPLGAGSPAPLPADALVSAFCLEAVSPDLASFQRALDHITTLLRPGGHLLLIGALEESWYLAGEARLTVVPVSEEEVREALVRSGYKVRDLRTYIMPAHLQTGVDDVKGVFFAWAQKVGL

Sequence of Calcium and integrin-binding protein 1 (Homo sapiens) (Q99828 whole entry, looked up): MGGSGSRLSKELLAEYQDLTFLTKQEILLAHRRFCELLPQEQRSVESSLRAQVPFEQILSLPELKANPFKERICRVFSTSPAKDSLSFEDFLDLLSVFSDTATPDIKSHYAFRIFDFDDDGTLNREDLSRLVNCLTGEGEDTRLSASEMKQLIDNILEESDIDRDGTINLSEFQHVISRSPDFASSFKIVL
Sequence of N-terminal Xaa-Pro-Lys N-methyltransferase 1 (Homo sapiens) (Q9BV86 whole entry, looked up): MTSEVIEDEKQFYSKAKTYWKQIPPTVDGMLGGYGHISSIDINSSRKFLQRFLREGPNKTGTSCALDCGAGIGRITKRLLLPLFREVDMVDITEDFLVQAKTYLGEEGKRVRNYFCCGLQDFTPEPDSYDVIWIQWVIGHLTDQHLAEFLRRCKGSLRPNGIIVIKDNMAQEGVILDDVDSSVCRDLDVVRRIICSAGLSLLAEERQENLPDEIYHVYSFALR
Sequence of Nicotinamide N-methyltransferase (Homo sapiens) (P40261 whole entry, looked up): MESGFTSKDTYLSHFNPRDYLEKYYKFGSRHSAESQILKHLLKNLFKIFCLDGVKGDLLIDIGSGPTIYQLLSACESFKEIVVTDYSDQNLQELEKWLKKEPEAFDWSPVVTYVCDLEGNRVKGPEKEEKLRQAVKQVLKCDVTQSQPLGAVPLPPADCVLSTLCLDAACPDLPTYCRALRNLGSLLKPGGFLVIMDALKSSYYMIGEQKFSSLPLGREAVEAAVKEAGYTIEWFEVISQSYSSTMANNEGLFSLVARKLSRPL
Sequence of Catechol O-methyltransferase (Homo sapiens) (P21964 whole entry, looked up): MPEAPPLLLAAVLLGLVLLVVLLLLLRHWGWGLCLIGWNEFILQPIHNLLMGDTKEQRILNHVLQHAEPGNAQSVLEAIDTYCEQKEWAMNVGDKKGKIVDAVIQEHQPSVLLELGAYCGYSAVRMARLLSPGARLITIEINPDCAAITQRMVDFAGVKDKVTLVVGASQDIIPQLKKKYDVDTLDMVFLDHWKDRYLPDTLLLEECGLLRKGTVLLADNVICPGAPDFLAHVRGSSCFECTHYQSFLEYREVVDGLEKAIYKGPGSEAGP

Turning to `CC/C=C/C=C/C1(C)OC(CC(CO)OC)=CC1=O` (centres undefined), the Potency entry in test [1] and in test [2] was “inactive” in each case.

Take `C=C1C(OC(C)=O)C(=O)C2C(C)(C)C(O)CCC2(C)C1CC(OC(C)=O)/C(C)=C/COC(C)=O` (centres undefined): the Potency entry in test [1] and in test [2] was “inactive” each time.

Take `CC(C)c1cc2c(c(O)c1O)[C@@]13CCCC(C)(C)C1[C@@H](O)[C@@H]2OC3=O` (some centres undefined): the Potency entry in test [1] and in test [3] was “inactive” in each case. Besides, the activity in test [4] was -82.4%; in test [6], -4.78%; in test [7], -0.254%. Further, the activity change, negative = inhibition in test [5] is -4.37%.

On to `COC(=O)C(CC1(OC(=O)C(C)C)c2ccccc2N2C(=O)C(C)(C)N(O)C21)n1cnc2ccccc2c1=O` (centres undefined), for which the Potency result in test [1] and in test [2] was “inactive” throughout.

Take `C=CC(C)(O)CCC1C(C)(O)CCC2C(C)(C)CCCC21C` (centres undefined): the Potency result in test [1] and in test [2] was “inactive” each time.

Consider `C/C(=C\CC[C@H](CO)[C@@H]1CC[C@]2(C)C3=C(CC[C@@]12C)[C@@]1(C)CCC(=O)C(C)(C)C1CC3)C(=O)O` (some centres undefined), for which the Potency entry in test [1] and in test [2] was “inactive” throughout.

With `C=C1CC[C@@]2(OC1)O[C@H]1CC3[C@@H]4CC=C5C[C@@H](O)C[C@@H](O[C@@H]6OC[C@H](O)[C@H](O)[C@H]6O[C@@H]6O[C@@H](C)[C@H](O)[C@@H](O)[C@H]6O)[C@]5(C)C4CC[C@]3(C)[C@H]1[C@@H]2C` (some centres undefined), the Potency entry in test [1] and in test [2] was “inactive” in each case.

`CCC(C)C1NC(=O)C2CCCN2C(=O)C(CC(O)CO)OC(=O)CCNC(=O)C(C)N(C)C(=O)C(C(C)C)N(C)C1=O` (centres undefined) (cyclo([X13]PI[NMeV][NMeA][βAla]); configuration not given here): the Potency entry in test [1] and in test [2] was “inactive” in each case.

With `C=C1CCC2C(C)(C)CC(=O)CC2(C)C1CCC(C)CCO` (centres undefined), the Potency entry in test [1] and in test [2] was “inactive” throughout.

On to `CC(=O)NC(C(=O)OC1CCC(C)(C)C2CC=C3C(=O)OCC3C12C)C(C)C` (centres undefined), for which the Potency entry in test [1] and in test [2] was “inactive” each time.
